Results taken from PubChem BioAssay AID1159580 (chemical genetic matrix, 2015).
“And” between values parts separate entries of the source, which are not always exact repeats. Equal values may be shown once. In all, about 5,500 compounds went through this assay and about 2,000 (36%) were called active. Another 18% or so got no clear call; they are omitted. No stated cut-off is given here; in the data, active means normalized growth mostly below about 0.91 (no sharp cut-off); inconclusive means no clear call, values can overlap the other calls; inactive means mostly above about 0.92. Some of the results follow.

Test: chemical genetic growth profiling, strain panel (AID 1159580);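 further: tested at 20 µM; growth read once vehicle control cultures reached saturation at 30 °C; 1 = growth at the plate median or of vehicle wells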
Conditions: S. cerevisiae deletion strains, growth OD

Measured: normalized growth

CC(CCC(=O)O)[C@H]1CCC2C3CC[C@@H]4CCCC[C@]4(C)C3CC[C@@]21C (stereo partly drawn)
inactive: locus YAL013W, strain DEP1, stronger effect = lower value 0.995 | locus YAL021C, strain ccr4, stronger effect = lower value 1.01 | locus YAL026C, strain drs2, stronger effect = lower value 1.01 | locus YAL030W, strain snc1, stronger effect = lower value 1.01 | locus YBL061C, strain skt5, stronger effect = lower value 1.02 | locus YBR009C, strain hhf1, stronger effect = lower value 1.01 | locus YBR021W, strain FUR4, stronger effect = lower value 0.987 | locus YBR023C, strain chs3, stronger effect = lower value 1.03 | locus YBR171W, strain sec66, stronger effect = lower value 1.02 | locus YBR229C, strain ROT2, stronger effect = lower value 0.991 | locus YBR231C, strain swc5, stronger effect = lower value 1.03 | locus YBR279W, strain paf1, stronger effect = lower value 1.01 | locus YCL011C, strain gbp2, stronger effect = lower value 1.02 | locus YCL016C, strain dcc1, stronger effect = lower value 1.04 | locus YCL029C, strain bik1, stronger effect = lower value 0.98 | locus YCL061C, strain MRC1, stronger effect = lower value 1.02 | locus YCL069W, strain vba3, stronger effect = lower value 1.01 | locus YCR088W, strain abp1, stronger effect = lower value 1.01 | locus YDL005C, strain med2, stronger effect = lower value 0.999 | locus YDL035C, strain GPR1, stronger effect = lower value 0.982 | locus YDL040C, strain nat1, stronger effect = lower value 1.01 | locus YDL074C, strain BRE1, stronger effect = lower value 0.973 | locus YDL101C, strain DUN1, stronger effect = lower value 1.01 | locus YDL185W, strain tfp1, stronger effect = lower value 0.977 | locus YDL192W, strain arf1, stronger effect = lower value 0.98 | locus YDR001C, strain nth1, stronger effect = lower value 1.01 | locus YDR069C, strain doa4, stronger effect = lower value 0.994 | locus YDR101C, strain arx1, stronger effect = lower value 0.983 | locus YDR137W, strain rgp1, stronger effect = lower value 1.05 | locus YDR150W, strain NUM1, stronger effect = lower value 0.995 | locus YDR159W, strain sac3, stronger effect = lower value 0.998 | locus YDR162C, strain NBP2, stronger effect = lower value 1.04 | locus YDR195W, strain ref2 0.981 | locus YDR297W, strain sur2, stronger effect = lower value 1.01 | locus YDR318W, strain mcm21, stronger effect = lower value 0.988 | locus YDR334W, strain swr1, stronger effect = lower value 1 | locus YDR335W, strain msn5, stronger effect = lower value 1 | locus YDR388W, stronger effect = lower value 0.987 | locus YDR392W, strain spt3, stronger effect = lower value 0.943 | locus YDR502C, strain sam2, stronger effect = lower value 0.979 | locus YEL003W, strain gim4, stronger effect = lower value 1.01 | locus YEL037C, strain rad23, stronger effect = lower value 0.993 | locus YEL061C, strain CIN8 (second series), stronger effect = lower value 1.01 | locus YEL061C, strain CIN8, stronger effect = lower value 0.995 | locus YER015W, strain faa2, stronger effect = lower value 1 | locus YER016W, strain bim1, stronger effect = lower value 1.01 | locus YER110C, stronger effect = lower value 0.986 | locus YER111C, strain swi4, stronger effect = lower value 1.02 | locus YER155C, strain BEM2 (second series), stronger effect = lower value 1.03 | locus YER155C, strain BEM2, stronger effect = lower value 0.989 | locus YER167W, strain BCK2, stronger effect = lower value 0.98 | locus YFR010W, strain ubp6, stronger effect = lower value 0.997 | locus YGL078C, strain dbp3, stronger effect = lower value 0.989 | locus YGL086W, strain mad1, stronger effect = lower value 0.985 | locus YGL167C, strain pmr1, stronger effect = lower value 1.01 | locus YGL173C, strain kem1, stronger effect = lower value 1.01 | locus YGL227W, strain vid30, stronger effect = lower value 1.02 | locus YGL240W, strain doc1, stronger effect = lower value 1.03 | locus YGL248W, strain PDE1, stronger effect = lower value 1 | locus YGL253W, strain hxk2, stronger effect = lower value 1 | locus YGR078C, strain PAC10, stronger effect = lower value 1.02 | locus YGR135W, strain pre9, stronger effect = lower value 1.02 | locus YGR252W, strain gcn5, stronger effect = lower value 1.08 | locus YHR013C, strain ard1, stronger effect = lower value 1.02 | locus YHR027C, strain rpn1, stronger effect = lower value 0.995 | locus YHR030C, strain SLT2, stronger effect = lower value 0.997 and 0.97 | locus YHR079C, strain IRE1 (second series), stronger effect = lower value 0.981 | locus YHR079C, strain IRE1, stronger effect = lower value 0.973 | locus YHR094C, strain hxt1, stronger effect = lower value 0.985 | locus YHR129C, strain ARP1, stronger effect = lower value 0.995 | locus YHR142W, strain chs7, stronger effect = lower value 1 | locus YHR200W, strain rpn10, stronger effect = lower value 0.995 | locus YIL066C, strain RNR3, stronger effect = lower value 0.992 | locus YIL073C, strain SPO22, stronger effect = lower value 1.02 | locus YIL125W, strain kgd1, stronger effect = lower value 0.988 | locus YIR030C, strain dcg1, stronger effect = lower value 0.985 | locus YJL092W, strain hpr5, stronger effect = lower value 1.01 | locus YJL095W, strain BCK1 (second series), stronger effect = lower value 1 | locus YJL095W, strain BCK1, stronger effect = lower value 1.02 and 0.968 | locus YJL115W, strain asf1, stronger effect = lower value 1.01 | locus YJL129C, strain trk1, stronger effect = lower value 1.03 | locus YJL134W, strain LCB3, stronger effect = lower value 0.996 | locus YJL154C, strain vps35, stronger effect = lower value 1.01 | locus YJL164C, strain tpk1, stronger effect = lower value 1.02 | locus YJL166W, strain qcr8, stronger effect = lower value 1.01 | locus YJL168C, strain set2, stronger effect = lower value 0.983 | locus YJL187C, strain SWE1 (second series), stronger effect = lower value 1.01 | locus YJL187C, strain SWE1, stronger effect = lower value 1.01
